Test systems include DU-145 prostate; K-562 leukemia; MALME-3M melanoma; MDA-MB-231 breast; RXF 393 renal; SF-268 CNS; SF-295 CNS; SF-539 CNS; M14 melanoma; UACC-257 melanoma.
What all share (experiment): NCI-60 one-dose screen, 48 h (100 = growth as untreated, 0 = no growth, -100 = all killed)
Holding throughout (settings): 10 µM unless noted

These results are taken from PubChem BioAssay (NCI).

About 83,000 compounds went through this panel and 20% of them were active in at least one assay; those are over-represented in the sample as a whole.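 A percent growth of 40 corresponds to 60% growth inhibition; 0 means no net growth; -100 means all cells died. Active threshold: below 10.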 Values without a mark were called inactive. Active and inactive are the calls of the source.

Turning to `CC(C)(C)[Si](C)(C)OC1[C@@H](COC(N)=O)O[C@@H](n2cnc3c(N)ncnc32)[C@H]1O[Si](C)(C)C(C)(C)C` (stereo partly specified), the growth is 75.1% in the test with DU-145 prostate; 7.16% (active) in the test on K-562 leukemia; 111% with MALME-3M melanoma; 100% in the test with MDA-MB-231 breast; 106% in the test with RXF 393 renal; 79.8% with SF-268 CNS. Further, the growth in the test on SF-295 CNS was 118%; in the test on SF-539 CNS it was 97.4%; in the test on M14 melanoma, 98.8%.
`CCCN(CCC)c1ccc(/C=C/c2ccc3cc(OCC)ccc3n2)cc1`: the growth in the test on DU-145 prostate is 91.6%; with K-562 leukemia, 72.9%; with MALME-3M melanoma it was 88%; in the test on MDA-MB-231 breast, 109%; in the test on RXF 393 renal it was 81.6%; with SF-268 CNS, 90.7%. The growth in the test on SF-295 CNS was 91.9%; in the test on SF-539 CNS, 90.7%; with UACC-257 melanoma, 84.3%; in the test with M14 melanoma it was 86.4%.
Regarding `CCOC(=O)c1cc2c(n(C)c1=O)-c1cnn(-c3ccc(OC)cc3)c1CC2`, the growth is 117% with DU-145 prostate; 104% with K-562 leukemia; 95.1% with MALME-3M melanoma; 97.9% in the test on MDA-MB-231 breast; 102% with RXF 393 renal; 99.8% with SF-268 CNS. The growth in the test on SF-295 CNS was 91.7%; in the test on SF-539 CNS it was 90.1%; in the test with UACC-257 melanoma, 93.6%; with M14 melanoma it was 106%.
Take `COc1ccc(/C=N/NC(=O)c2cnn(CC(O)Cc3ccccc3)c2N)cc1OC1CCCC1` (stereo unspecified): the growth with DU-145 prostate is 91.2%; with K-562 leukemia, 99.5%; in the test on MALME-3M melanoma it was 99.4%; with MDA-MB-231 breast, 86.1%; in the test with RXF 393 renal it was 85.8%; in the test on SF-268 CNS, 98.3%. Further, the growth with SF-295 CNS was 83.8%; in the test with SF-539 CNS it was 87.3%; with UACC-257 melanoma, 110%; in the test with M14 melanoma, 99.5%.
With `COc1cc2nc(SCc3cc(OC)c(OC)c(OC)c3)n(-c3ccccc3OC)c(=O)c2cc1OC`, the growth with DU-145 prostate was 81.8%; with K-562 leukemia, 27.3%; in the test with MALME-3M melanoma it was 63%; in the test on MDA-MB-231 breast, 77.5%; in the test with RXF 393 renal, 78.1%; in the test on SF-268 CNS it was 69.9%. Also, the growth with SF-295 CNS was 73.8%; in the test on SF-539 CNS it was 89.9%; in the test on M14 melanoma, 77.1%.
In the case of `COc1ccccc1-n1c(SCc2cc(OC)c(OC)c(OC)c2)nc2ccc(Cl)cc2c1=O`, the growth in the test with DU-145 prostate is 30.1%; in the test with K-562 leukemia it was 12.7%; in the test with MALME-3M melanoma it was 33%; in the test on MDA-MB-231 breast it was 55.7%; in the test with RXF 393 renal it was 61.5%; in the test on SF-268 CNS, 41.6%. The growth is 31.9% in the test on SF-295 CNS, 64.6% in the test on SF-539 CNS and 15.9% with M14 melanoma.
For the compound `Cc1nn(-c2ccccc2)c2nc3nc4c(c(N)c3c(-c3ccc(Cl)cc3)c12)CCCC4`, the growth with DU-145 prostate is 109%; in the test on K-562 leukemia, 53.4%; in the test on MALME-3M melanoma it was 108%; in the test with MDA-MB-231 breast, 91.5%; in the test on RXF 393 renal, 90.9%; in the test with SF-268 CNS, 105%. Further, the growth in the test on SF-295 CNS is 96%; in the test with SF-539 CNS, 96.9%; in the test with UACC-257 melanoma, 91.9%; in the test with M14 melanoma, 106%.
Regarding `O=c1onc(-c2ccccc2)c2ccccc12`, the growth with DU-145 prostate was 113%; in the test on K-562 leukemia, 105%; in the test with MALME-3M melanoma, 121%; in the test on MDA-MB-231 breast it was 97%; with RXF 393 renal, 90.5%; in the test with SF-268 CNS, 113%. The growth in the test on SF-295 CNS is 101%; in the test with SF-539 CNS, 122%; with UACC-257 melanoma, 120%; in the test on M14 melanoma it was 118%.
`Cn1c2c(cc(S(=O)(=O)c3ccccc3)c1=O)CCc1c-2cnn1-c1ccccc1Cl`: the growth with DU-145 prostate was 120%; in the test with K-562 leukemia, 95.5%; with MALME-3M melanoma, 108%; in the test on MDA-MB-231 breast it was 101%; with RXF 393 renal, 111%; in the test on SF-268 CNS, 106%. Besides, the growth was 87.9% with SF-295 CNS, 90.2% in the test on SF-539 CNS, 89.8% in the test on UACC-257 melanoma and 110% in the test with M14 melanoma.
For the compound `CN(C)c1ccc(/C=C(\C#N)c2cc3ccccc3n2C)cc1`, the growth is 10.9% with DU-145 prostate; 7.77% (active) in the test on K-562 leukemia; 56.9% with MALME-3M melanoma; 20.1% with MDA-MB-231 breast; 10.5% in the test with RXF 393 renal; 47.5% in the test on SF-268 CNS. Besides, the growth is 7.63% (active) in the test on SF-295 CNS, -12.5% (active) in the test on SF-539 CNS, 68.9% with UACC-257 melanoma and 8.17% (active) in the test on M14 melanoma.
In the case of `CC(C)(C)[Si](C)(C)OC1[C@@H](O[Si](C)(C)C(C)(C)C)[C@@H](CNC(=O)NC(=O)C(F)(F)F)O[C@H]1n1cnc2c(NC(=O)Nc3ccccc3)ncnc21` (stereo partly specified), the growth in the test on DU-145 prostate is -81.2% (active); with K-562 leukemia, -40.8% (active); in the test with MALME-3M melanoma, 74.8%; with MDA-MB-231 breast it was 82.7%; with RXF 393 renal it was 104%; in the test with SF-268 CNS it was -29% (active). In addition, the growth in the test on SF-295 CNS was 69.5%; in the test with SF-539 CNS, 92.5%; in the test on M14 melanoma, 71.6%.
As to `COc1ccc(-c2c3c(N)c4c(nc3nc3c2c(C)nn3-c2ccccc2)CCCC4)cc1`, the growth in the test on DU-145 prostate is 80.4%; in the test on K-562 leukemia, 11.9%; in the test on MALME-3M melanoma, 113%; in the test with MDA-MB-231 breast, 76.1%; in the test with RXF 393 renal, 84.2%; in the test on SF-268 CNS, 86%. Also, the growth in the test with SF-295 CNS is 84.9%; with SF-539 CNS, 91.8%; with UACC-257 melanoma, 108%; in the test on M14 melanoma it was 87.9%.
Turning to `CCCCC(=O)N/N=C/c1cc(I)cc(I)c1O`, the growth is 51% in the test on DU-145 prostate; 32.1% in the test on K-562 leukemia; 75.8% in the test with MALME-3M melanoma; 57% with MDA-MB-231 breast; 74.6% with RXF 393 renal; 43.1% in the test with SF-268 CNS. Also, the growth in the test on SF-295 CNS was 41.2%; in the test on SF-539 CNS it was 28.8%; with UACC-257 melanoma, 41.8%; in the test with M14 melanoma it was 56.4%.
Consider `FC(F)(F)c1cc(CNc2nc(Cl)ncc2Br)cc(C(F)(F)F)c1`, for which the growth in the test with DU-145 prostate was 98.9%; in the test on K-562 leukemia it was 50.2%; with MALME-3M melanoma, 91.1%; with MDA-MB-231 breast, 89%; in the test on RXF 393 renal, 92.6%; in the test on SF-268 CNS, 93.4%. The growth was 88.4% in the test with SF-295 CNS, 85% in the test on SF-539 CNS, 80.8% with UACC-257 melanoma and 93.9% in the test with M14 melanoma.
